# Experimental data: PubChem BioAssay (EPA / NIEHS)
# Results filed as inconclusive are left out. Active and inactive are the calls of the source. Rule for the calls: active = hit-call score of the fitted dose curve at least 0.9, where 1 is the maximum; inconclusive = response in the unintended direction; inactive = score below 0.9.
# Read-out: glucuronosyltransferase (UGT1A1), UGT1A1 (gene 54658)
# Test: CLD_UGT1A1_6hr: CellzDirect (CLD) Gene Expression Assay for glucuronosyltransferase (UGT1A1) at 6 hours (AID 2283672)
# Experimental: CLD_6hr is a cell-based, multiplexed-readout assay that uses hepatocyte, a human liver primary cell, with measurements taken at 6 hours after chemical dosing in a 96-well plate.CLD_UGT1A1_6hr is one of 16 assay component(s) measured or calculated from the CLD_6hr assay. It is designed to make measurements of mRNA induction, a form of inducible reporter, as detected with chemiluminescence signals by Quantitative Nuclease Protection Assay (qNPA) technology.Data from the assay component CLD_UGT1A1_6hr was analyzed at the endpoint, CLD_UGT1A1_6hr, in the positive analysis fitting direction relative to DMSO as the negative control and baseline of activity. Using a type of inducible reporter, gain-of-signal activity can be used to understand changes in the reporter gene as they relate to the gene UGT1A1. Furthermore, this assay endpoint can be referred to as a primary readout. To generalize the intended target to other relatable targets, this assay endpoint is annotated to the transferase intended target family, where subfamily is glucuronosyltransferase.
# Human hepatocyte cultures were treated daily for two consecutive days with fresh dosing solutions containing appropriate concentrations of the 320 ToxCast chemicals (chemical identities were blinded to CellzDirect and other ToxCast collaborators), vehicle control (0.2% DMSO), and positive control inducers as summarized in Table 1. Due to the large number of treatment groups and chemicals examined, the ToxCast chemicals were divided into two groups (spanning two independent cultures of hepatocytes from separate donor preparations (Hu778: ToxCast plates 1 and 2; Hu776: ToxCast plates 3 and 4). Each preparation of human hepatocyte cultures was treated with respective vehicle control, medium only control, set of six positive controls/reference chemicals for the five hepatic receptor pathways, and a subset of eight of the ToxCast chemicals (indoxacarb, pyrithiobac-sodium, norflurazon, cyhalofop-butyl, methomyl, thiram, acetochlor, and propiconazole). These replicate data, coupled with internal replicates designed within the blinded ToxCast chemical library, provided additional data to evaluate interindividual differences between hepatocyte preparations and their potential impact on chemical profiles.Cell morphology and integrity were evaluated using phase-contrast microscopy as an indicator of hepatocyte cell health (Tyson & Green, 1987). Cultures for each treatment group (i.e., media, vehicle [0.2% DMSO], positive control inducers [multiple concentrations], and the ToxCast chemicals [multiple concentrations]) were observed and cell morphology was assessed relative to vehicle control cultures at each harvest time point (0, 6, 24, or 48 h). […] Images were evaluated at the conclusion of the study to assess changes in cell integrity and account for the effects of chemical exposure on uncharacteristic changes in concentration-dependent gene expression profiles. The results from these determinations of apparent cytotoxicity were annotated (yes/no) alongside the corresponding qNPA data for reference.At the conclusion of each treatment period, hepatocyte cultures (96-well) were washed with 1 volume of HBSS, lysed by addition of 25 ul ArrayPlate lysis buffer (HTG, Tucson, AZ), and 70 ul/well of Denaturation Oil, denatured by incubation at 95C for 10 min, and frozen at approximately -70C until analysis by nuclease protection assay (qNPA) (Roberts et al., 2007). For qNPA analysis, cell lysates were thawed at 50C for approximately 30 min, qNPA probes were added, and samples were incubated at 95C for 10 min to begin the detection process by denaturing the target RNA, dissociating the duplexes and secondary structure hybridization. At the conclusion of the hybridization period, S1 nuclease reagent was added to each sample to digest all nonprotected nucleotides at 50C for 60-90 min. […]
row,SMILES,outcome
1,CC(C)N(C(=O)COc1nnc(C(F)(F)F)s1)c1ccc(F)cc1,inactive
2,CC(C)(C)C(O)/C(=C\c1ccc(Cl)cc1Cl)n1cncn1 (stereo not given),inactive
3,C[C@H]1[C@H](c2ccc(Cl)cc2)SC(=O)N1C(=O)NC1CCCCC1,inactive
4,Cc1cc(C)nc(NC(=O)NS(=O)(=O)c2ccccc2C(=O)OC2COC2)n1,inactive
5,COC(=O)c1ccccc1S(=O)(=O)NC(=O)N(C)c1nc(C)nc(OC)n1,inactive
6,CCOCN(C(=O)CCl)c1c(C)cccc1CC,inactive
7,CCS(=O)(=O)c1cccnc1S(=O)(=O)NC(=O)Nc1nc(OC)cc(OC)n1,inactive
8,COc1nn(CSP(=S)(OC)OC)c(=O)s1,inactive
9,COP(=O)(OC)OC=C(Cl)Cl,inactive
10,COP(=S)(OC)Oc1ccc([N+](=O)[O-])cc1,inactive
11,Oc1ccc(Cl)cc1Cc1ccccc1,inactive
12,O=S1OCC2C(CO1)C1(Cl)C(Cl)=C(Cl)C2(Cl)C1(Cl)Cl (stereo not given),inactive
13,CCOc1nc(NC)nc(NC(=O)NS(=O)(=O)c2ccccc2C(=O)OC)n1,inactive
14,N#CN,inactive
15,CCC(C)(C)C(=O)OC1=C(c2ccc(Cl)cc2Cl)C(=O)OC12CCCCC2,inactive
16,CCCN(CCOc1c(Cl)cc(Cl)cc1Cl)C(=O)n1ccnc1,inactive
17,O=[N+]([O-])/N=C1\NCCN1Cc1ccc(Cl)nc1,inactive
18,CNC(=O)Oc1cccc(N=CN(C)C)c1,inactive
19,COP(=S)(OC)Oc1ccc(SC)c(C)c1,inactive
20,O=S(=O)(O)C(F)(F)C(F)(F)C(F)(F)C(F)(F)C(F)(F)C(F)(F)C(F)(F)C(F)(F)F,inactive

row,SMILES,outcome
1,CCc1ccc(C(=O)NN(C(=O)c2cc(C)cc(C)c2)C(C)(C)C)cc1,inactive
2,CC(C)(C)C(O)C(Oc1ccc(Cl)cc1)n1cncn1 (stereo not given),inactive
3,O=C(O)C(F)(F)C(F)(F)C(F)(F)C(F)(F)C(F)(F)C(F)(F)C(F)(F)F,inactive
4,CCCN(CCC)c1c([N+](=O)[O-])cc(C(F)(F)F)cc1[N+](=O)[O-],inactive
5,CNC(=O)/C=C(\C)OP(=O)(OC)OC,inactive
6,CNC(=O)CSP(=S)(OC)OC,inactive
7,CC1(C)C(C=C(Cl)Cl)C1C(=O)OC(C#N)c1ccc(F)c(Oc2ccccc2)c1 (stereo not given),inactive
8,CNC(=O)Oc1ccccc1OC(C)C,inactive
9,O=C(O)CCCOc1ccc(Cl)cc1Cl,inactive
10,CCOC1Oc2ccc(OS(C)(=O)=O)cc2C1(C)C (stereo not given),inactive
11,O=[N+]([O-])c1c(Cl)c(Cl)c(Cl)c(Cl)c1Cl,inactive
12,CCC(C)(NC(=O)c1cc(Cl)c(C)c(Cl)c1)C(=O)CCl (stereo not given),inactive
13,Cc1[nH]c(=O)n(C(C)(C)C)c(=O)c1Cl,inactive
14,O=C(NC(=O)c1c(F)cccc1F)Nc1ccc(OC(F)(F)C(F)OC(F)(F)F)c(Cl)c1 (stereo not given),inactive
15,O=C(O)COc1ccc(Cl)cc1Cl,inactive
16,CCC(C)Nc1c([N+](=O)[O-])cc(C(C)(C)C)cc1[N+](=O)[O-] (stereo not given),inactive
17,ClC1C(Cl)C(Cl)C(Cl)C(Cl)C1Cl (stereo not given),inactive
18,O=C(Nc1ccccc1)Nc1cnns1,inactive
19,COC(=O)c1ccccc1CS(=O)(=O)NC(=O)Nc1nc(OC)cc(OC)n1,inactive
20,CC(C)OC(=O)Nc1cccc(Cl)c1,inactive
